# Several values for one entry are separate records, joined by “and”; a condition that tells them apart may be missing. Equal values may be shown once. This is part of a sample that, as a whole, favours compounds with a hit. Of some 83,000 tested, about 20% had one in any assay.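 Values shown are percent growth following 48 h exposure of cells in 96-well plates to a single concentration of compound; below 10 was considered active.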 Some compounds were tested as several samples or in several runs, with calls that do not always agree. Activity calls are given as the source filed them.
# System: MDA-MB-468 breast
# Test: NCI-60 one-dose screen, 48 h (100 = growth as untreated, 0 = no growth, -100 = all killed)
# Conditions: 10 µM unless noted
row,SMILES,growth
1,COc1ccc2sc(N(Cc3cccnc3)C(=O)c3ccc(C#N)cc3)nc2c1,73% (inactive)
2,CC(=O)Nc1nc(C)c(C(=O)NN)s1,87.8% (inactive)
3,CCCCN(CCCC)CCc1c(C)cc(C)c(CCN(CCCC)CCCC)c1O,0.281% (active)
4,NC(N)=Nc1ccc(Oc2cccc(NC(N)=Nc3ccc(Br)c(C(F)(F)F)c3)c2)cc1,4.68% (active)
5,O=CN1N=C(c2ccc(Nc3ccnc4cc(Cl)ccc34)cc2)CC1c1ccc(Cl)cc1 (stereo not drawn),-0.669% (active)
6,Cc1nn(-c2ccccc2)c2nc(Cl)c(C=O)c(-c3ccccc3)c12,94.7% (inactive)
7,O=C(CO)C(O)C(O)C(O)C(O)CO (stereo not drawn),-18.1% (active) and 102% (inactive)
8,O=C(Cc1csc2nc(-c3ccc(Cl)cc3)cn12)N/N=C/c1ccccc1O,56.7% (inactive)
9,Nc1cccc2cccc(O)c12,82.6% (inactive)
10,NC(=S)N/N=C\c1nccc2c(N)cccc12,-18.6% (active)
11,CCN(CC)CCC(CNc1ccnc2cc(Cl)ccc12)c1ccccc1 (stereo not drawn),-35.6% (active)
12,CC(=O)Nc1cc2c3c(cccc3c1)-c1ccccc1-2,108% (inactive)
13,CCOC(=O)c1c(CN2CCN(C)CC2)nc2ccc(Cl)cc2c1-c1ccccc1,63.7% (inactive)
14,COC(CCP(=O)(c1ccccc1)c1ccccc1)(C(=O)c1ccccc1)c1ccccc1 (stereo not drawn),54.7% (inactive)
15,COc1ccc(-c2no[n+]([O-])c2Nc2ccccc2Br)cc1,93.3% (inactive)
16,O=[N+]([O-])c1ccc(/C=N\Nc2ccccc2)cc1,94.7% (inactive)
17,CC1=C2[C@@H](CC1)[C@]1(C)O[C@@](C(C)C)(C[C@H]1OC(=O)CO)[C@H]2OC(=O)CCCc1ccccc1,88.3% (inactive)
18,COc1ccc(-c2nc3c(c(C)nn3-c3ccc(F)cc3)c(=O)[nH]2)cc1,88.9% (inactive)
19,COC(=O)[C@]12CC[C@@H](C)[C@H](C)[C@@H]1C1=CC[C@@H]3[C@@]4(C)C(C=O)=C[C@@](C)(COS(C)(=O)=O)C4=CC[C@@]3(C)[C@]1(C)CC2,-59.8% (active)
20,COc1ccc(-c2nc3ncccn3c2-c2nc3ccc(Br)cc3[nH]2)cc1,75.6% (inactive)
21,CCCCc1ccc(NC(=O)N(CCCl)N=O)cc1,91.4% (inactive)
22,COc1ccc(-c2c(C(=O)NS(C)(=O)=O)n(Cc3cccc(C(F)(F)F)c3)c3ccccc23)cc1,86.6% (inactive)
23,CC1=C(O)C(=O)C(C(C#N)(C#N)C(C#N)C#N)C1 (stereo not drawn),102% (inactive)
24,Cc1noc(C)c1CSc1ccccc1C(=O)N1CCN(c2cccc(C(F)(F)F)c2)CC1,38.1% (inactive)
25,COc1ccc(-c2[nH]c(=S)n(C(CC3(C)NCC(=O)N3n3c(-c4ccccc4)cc(C)nc3=S)c3ccc(OC)cc3)c(=O)c2Br)cc1 (stereo not drawn),-14.9% (active)
26,Cc1ccsc1C(=O)CC(=O)C(F)(F)C(F)(F)C(F)(F)F,112% (inactive)
27,N#Cc1nc(-c2ccccc2)oc1S(=O)(=O)N1CCOCC1,71.2% (inactive)
28,COCC(=O)Oc1cc(-c2ccc(C)cc2C)c(OC(=O)COC)c(-c2ccc(C)cc2C)c1,-0.64% (active)

# From PubChem BioAssay (NCI)
